# Sampled rows, rich in hits. Any-hit rate of the full collection: about 3.9%.
# BRCA1 expr act: activators of BRCA1 expression; MCF7-BRCA1-FFLuc reporter, luminescence, 48 h; response scale: scaled: vehicle 0%, 10 µM genistein 100%; Potency, µM (highest dose often 46.1 µM), inactives show top-dose activation, hits mostly activators; hit rate 1.1% among 380,000; also: nearly all actives have a fitted effect of over 80% in size
#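 Using MCF7 cells harboring a BRCA1 firefly luciferase reporter, plated 2 h before compound pinning, the screen measured luminescence after 48 h incubation. Responses were normalized to DMSO and 10 microM genistein, then fitted for concentration-effect.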
# Tb PFK block: inhibitors of T. brucei phosphofructokinase; AID 485367; O15648; T. brucei PFK, ADP-Glo luminescence; Potency, µM (doses to about 57.5 µM), without a hit: top-dose activity, negative = inhibition, usual class: inhibitors; hit rate 0.17% among 330,000;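 also: 0% = uninhibited 1x PFK enzyme wells and -100% = no-enzyme wells; nearly all actives have a fitted effect of over 60% in size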
# Target sequence (O15648 whole entry, looked up): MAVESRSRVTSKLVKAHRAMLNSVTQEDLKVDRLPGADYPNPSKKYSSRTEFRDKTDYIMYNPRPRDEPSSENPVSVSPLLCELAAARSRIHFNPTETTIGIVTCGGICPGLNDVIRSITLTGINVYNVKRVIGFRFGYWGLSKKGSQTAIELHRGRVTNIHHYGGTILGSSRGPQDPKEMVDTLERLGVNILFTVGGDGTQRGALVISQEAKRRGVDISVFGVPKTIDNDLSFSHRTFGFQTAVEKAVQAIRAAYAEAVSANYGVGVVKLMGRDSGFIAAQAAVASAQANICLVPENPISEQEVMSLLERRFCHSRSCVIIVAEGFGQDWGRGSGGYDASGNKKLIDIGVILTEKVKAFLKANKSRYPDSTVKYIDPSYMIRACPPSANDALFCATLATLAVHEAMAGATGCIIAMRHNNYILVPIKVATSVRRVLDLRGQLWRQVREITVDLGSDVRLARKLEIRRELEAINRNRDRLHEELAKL
#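 1.25 nM PFK with 0.5 mM F6P and 0.1 mM ATP in 0.1 M TEA pH 8.0, 5 mM MgCl2, incubated 45 min at room temperature; ADP measured by ADP-Glo luminescence; compounds titrated up to 57 uM.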
# VDR inh: inhibitors of human vitamin D receptor | P11473 | VDR-SRC2-3 peptide fluorescence polarization, 2 h | Potency, µM, without a hit: max response, negative = inhibition, hits mostly inhibitors | hit rate 0.93% among 400,000 | AID 504847; also: % is scaled to controls: 0 for no effect and ±100 for the full control effect
#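 Fluorescence polarization assay of small-molecule disruption of VDR binding to coregulator peptide SRC2-3. Compounds and controls pin-transferred, then read after 2 h incubation at ambient room temperature.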
# PLK1 PBD block: inhibitors of human PLK1 polo-box domain binding; P53350; Plk1 PBD binding of FITC phosphopeptide, fluorescence polarization; Potency, µM, for the others: max response, negative = inhibition, actives largely listed as inhibitors; hit rate 2.8% among 360,000; AID 720504; also: series mostly up to about 57 µM; % is scaled to controls: 0 for no effect and ±100 for the full control effect; nearly all actives have a fitted effect of over 65% in size
# Active calls of the source: *; ? = inconclusive; / = no result shown; ! = not confirmed by another sample. Calls follow the shape of the dose curve; as a rule, active = well fitted curve in the direction sought with a large enough effect; inconclusive = small, poorly fitted or top-dose-only effect, or another doubt; inactive = no such curve, though single readings can be large; an effect the other way counts as inactive or inconclusive. Potency is read from the fitted curve at half-maximal effect.
SMILES,BRCA1 expr act,Tb PFK block,VDR inh,PLK1 PBD block
Cn1cccc1Cc1nnc(SCC(=O)Nc2ccc(F)cc2)n1-c1ccc(F)cc1,26.8%,-0.2%,?,23.8µM*
CN(C)CCCNC(=O)/C(=N\O)c1ccccc1,-0.7%,1.9%,11.2%,-11.0%
CCOc1ccc(/C=c2\sc3nc(-c4ccco4)nn3c2=O)cc1OCC,4.2%,-9.5%,-15.1%,-26.1%
Cc1ccccc1C(=O)Nc1ccc2nc3n(c(=O)c2c1)CCCC3,42.1%,-2.9%,10.2%,-3.2%
COc1ccc(OC)c2c(=S)c3ccccc3[nH]c12,/,/,4.47µM*,/
COc1cccc2c(C)nc(Nc3nc(CSc4nnc(C)s4)cc(=O)[nH]3)nc12,-79.4%,-4.5%,79.4µM*,23.8µM*
COc1cccc(CNC(=O)c2cnc(N3CCCCC3)c3ccccc23)c1,/,/,12.4%,/
O=C(Cn1c(=O)nc(-c2ccccc2)c2ccccc21)Nc1ccc(Cl)cc1F,5.1%,/,-22.5%,/
CSc1nc(-c2ccccc2)nc2c1COC(C)(C)C2,-19.6%,1.8%,2.4%,29.9µM*
CC(C)(C)c1ccc(C(=O)CCC(=O)OCC(=O)NCCc2ccc(S(N)(=O)=O)cc2)cc1,-27.6%,-1.6%,-12.4%,-6.7%
CCS(=O)(=O)Nc1ccc(Cc2ccncc2)cc1,1.8%,-5.9%,-0.6%,29.9µM*
c1ccc(CCc2nc(-c3cccnc3)no2)cc1,10µM*,-5.9%,-5.4%,-4.8%
O=C1CCCN1CCCNc1ccc2nnc(CCC(=O)N3CCN(c4ccc(F)cc4)CC3)n2n1,-8.0%,-0.1%,-20.9%,26.7µM*
COC(=O)Cc1csc(NC(=O)CSc2nnc3ccccn23)n1,-8.9%,0.5%,?,16.8µM*
COc1ccc(S(=O)(=O)NC(C)CCc2ccccc2)cc1 (centres undefined),13.6%,1.0%,?,5.32µM*
CN(CCN(C)c1nc(-c2cccs2)nc2ccccc12)C(=O)OC(C)(C)C,-3.0%,/,-15.6%,/
Cc1cc(C(=O)COC(=O)c2nn(C)c(=O)c3ccccc23)c(C)n1C,11.4%,/,-2.2%,-27.6%
COc1ccc(-c2cc(C(=O)Oc3ccc(Br)cc3)c3ccccc3n2)cc1,/,/,-8.4%,/
O=C(Nc1ccc2c(c1)OCO2)c1ccccn1,?,-4.5%,-4.2%,-10.2%
O=c1cc(-c2ccccc2)[nH]c2cc(Cl)ccc12,-62.4%,7.5%,79.4µM*!,-3.8%
COc1ccc(NC(=O)CCNC(=O)C2CCN(S(=O)(=O)c3ccc(OC)cc3)CC2)cc1,2.9%,1.7%,7.8%,-2.6%
COc1cc(SC#N)ccc1N=Cc1c(C)[nH]n(-c2ccc(C)cc2C)c1=O,-21.5%,/,?,8.44µM*
COc1cc(CN2CCCC(CO)(Cc3cccc(Cl)c3)C2)cc2c1OCO2 (centres undefined),-9.8%,-0.7%,?,21.2µM*
O=C(Nc1ccc(NC(=O)c2sc3ccccc3c2Cl)cc1Cl)c1ccco1,7.94µM*,1.3%,8.5%,1.1%
N/C(CS(=O)(=O)c1ccccc1)=N\OC(=O)c1ccc(F)cc1,11.2µM*,0.0%,16.1%,0.5%
SMILES,BRCA1 expr act,Tb PFK block,VDR inh,PLK1 PBD block
CCc1c(C)nc2ncnn2c1N1CCC(C(=O)NCc2cccc(OC)c2)CC1,-41.7%,-3.9%,?,26.7µM*
CCN(CC)C(=S)SSC(=S)N(CC)CC,-0.4%,?,/,0.844µM*
COc1ccc(C(=O)OCC(=O)Nc2sccc2C(N)=O)cc1OC,-1.0%,-0.8%,-7.7%,-0.1%
Cc1ccc(NC(=O)C(=O)NCC(c2cccnc2)N2CCN(c3ccccc3F)CC2)cc1Cl (centres undefined),/,/,-6.2%,/
Cc1c(C(=O)N2CCCCC2)c(S(=O)(=O)N2CCC(C)CC2)c(C)n1C,-6.6%,1.3%,?,21.2µM*
O=C(NC1CCCC1)C(c1ccccn1)N(C(=O)c1csnn1)C1CCCCC1 (centres undefined),-12.2%,3.2%,?,26.7µM*
CCCCN(CCCC)CCNC(=O)Cn1nc(C)n2c(cc3sccc32)c1=O,/,/,-13.5%,/
COc1ccccc1C(=O)NNC(=O)c1cccc(C)c1,53.2%,-1.5%,70.8µM*,16.8µM*
O=C(CC1C(=O)NCCN1Cc1cccc(F)c1)NCCCOc1cccnc1 (centres undefined),-2.4%,-10.0%,-19.6%,23.8µM*
CCCCN1CC(N2CCN(C(=O)c3ccco3)CC2)CS1(=O)=O (centres undefined),2.0%,/,/,-11.1%
CN(CP(=O)(O)C(O)c1ccccc1)S(C)(=O)=O (centres undefined),-9.0%,2.3%,1.3%,0.0%
COc1ccc2c(-c3ccc(S(N)(=O)=O)cc3)c(-c3ccc(S(C)(=O)=O)cc3)sc2c1,-43.4%,-12.6%,-5.0%,-6.6%
C/C(=N\NC(=O)c1ccn(C)n1)c1ccc(NC(=O)C2CCCC2)cc1,1.6%,-0.1%,-3.0%,-4.5%
O=C(c1cccc(Cl)c1Cl)N(Cc1ccco1)Cc1cccs1,-17.6%,/,79.4µM*,/
CCOC(=O)c1c(C)oc2c1c(C=NCCC(=O)O)c(O)c1ccccc12,8.5%,-6.3%,-12.1%,-26.9%
NC(=O)c1c(NC(=O)c2ccncc2)sc2c1CCCC2,48.3%,-7.0%,5.0%,-22.0%
O=C(Nc1ccc(N2CCOCC2)c(S(=O)(=O)Nc2ccc(Cl)cc2)c1)c1ccc(=O)[nH]n1,-43.5%,-3.5%,2.7%,-25.4%
NC(=O)c1ccccc1OCC(=O)Nc1ccc2c(c1)OCCO2,3.55µM*,-18.4%,-5.6%,-6.6%
Cc1cccc(-c2noc(CCC(=O)NCCc3ccccc3)n2)c1,64.4%,-0.3%,-7.2%,-10.1%
O=C(Nc1ccc(N2CCCCC2)cc1)c1cccnc1Cl,10µM*,0.6%,0.1%,-8.2%
CC(C)(C)c1ccc(S(=O)(=O)NC(=O)C2(C)CCN2C(=O)C2CCCCC2)cc1 (centres undefined),20.9%,/,/,-1.0%
CN1Cc2sc(NC(=S)NC(=O)c3ccccc3)c(C#N)c2CC1(C)C,-33.6%,-18.9%,?,13.4µM*
COc1ccc(S(=O)(=O)N2CCN(C(=S)NCCc3ccccc3)CC2)cc1,-35.1%,-7.3%,-1.3%,4.3%
CC(=O)NCCNc1nc2cc(-c3ccccc3CO)sc2c(=O)n1C,12.1%,/,/,5.2%
O=C(COc1ccccc1)Nc1nc(-c2cccnc2)cs1,-11.1%,-5.5%,7.8%,-18.5%
SMILES,BRCA1 expr act,Tb PFK block,VDR inh,PLK1 PBD block
CCOC(=O)c1c(N)sc2c1CCC1C(=O)N(C3CCCCC3)C(=O)C21 (centres undefined),26.8%,7.1%,-9.2%,18.9µM*
CN1CCN(C(=O)c2ccc3c(c2)N(Cc2cccc(Cl)c2)C(=O)c2ccccc2S3(=O)=O)CC1,-1.3%,-0.7%,-7.0%,26.7µM*
COc1ccc(CC(=O)NCC2CCCN(Cc3ccc(F)c(OC)c3)C2)cc1 (centres undefined),19.9%,-3.5%,-9.7%,-15.5%
Cc1cc2nc(-c3ccccc3)c(Cc3ccsc3)n2c(C)c1Br,-40.9%,/,/,-9.2%
CC(C)(C)c1cc(CN(CCO)CCO)cc(C(C)(C)C)c1O,6.0%,1.2%,?,2.12µM*
O=C(Nc1nc(=S)ss1)c1ccc(Cl)cc1Cl,17.8%,-0.4%,-14.1%,15µM*
Cc1sc(NC(=O)/C=C/c2ccco2)c(C(=O)O)c1C,2.24µM*,19.5%,4.6%,-5.8%

# High-throughput results deposited in PubChem BioAssay by National Center for Advancing Translational Sciences (NCATS).
